# Laboratory results published in PubChem BioAssay (NCI).
# Compounds without any hit were thinned out: in the full panel of roughly 79,000, 15% have a hit. Unmarked numbers belong to inactive results. Calls of active or inactive are those of the source. Cut-off read from the data, not from the text of the source: active = growth inhibition above about 70%; inactive = the rest.
# Assays:
# [1] = NCI Yeast Anticancer Drug Screen. Data for the rad52 strain (AID 147);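 note: 0% = growth of vehicle-treated control cultures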; settings: S. cerevisiae rad52 mutant growth inhibition, active compounds read high
# Method in brief: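 Vehicle-treated cultures served as the reference for growth inhibition of compound-exposed yeast bearing a DNA repair mutation.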
# [2] = NCI Yeast Anticancer Drug Screen. Data for the wt1 strain (AID 149);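 note: 0% = growth of vehicle-treated wt1 cultures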; settings: S. cerevisiae wt1 strain (SPY 50644) growth inhibition, active compounds read high
# Method in brief: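 Compounds are added to wt1 yeast cultures. Growth is then measured. Inhibition is expressed relative to vehicle-treated controls.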
# [3] = NCI Yeast Anticancer Drug Screen. Data for the rad50EPP+ strain (AID 151);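 note: 0% = growth of vehicle-treated control cultures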; settings: S. cerevisiae rad50 mutant strain, active compounds read high
# Method in brief: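 In this screen, rad50EPP+ yeast were exposed to compounds. Growth inhibition was scored against vehicle-treated controls.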
# [4] = NCI Yeast Anticancer Drug Screen. Data for the mgt1 strain (AID 153); settings: S. cerevisiae mgt1 mutant growth inhibition, active compounds read high
# Method in brief: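 mgt1 strain exposed; growth vs vehicle control recorded as inhibition.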
# [5] = NCI Yeast Anticancer Drug Screen. Data for the rad50 strain (AID 155);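 note: 0% = growth of vehicle-only cultures of the same strain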; settings: S. cerevisiae rad50 strain growth inhibition, active compounds read high
# Method in brief: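 Inhibition values express reduced yeast growth in compound-treated cultures relative to vehicle-treated controls.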
# [6] = NCI Yeast Anticancer Drug Screen. Data for the mec2-1 strain (AID 157); settings: S. cerevisiae mec2-1 strain, active compounds read high
# Method in brief: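 Vehicle-treated cultures served as reference for growth inhibition of compound-exposed mec2-1 yeast.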
# [7] = NCI Yeast Anticancer Drug Screen. Data for the rad14 strain (AID 159);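 note: 0% = growth of vehicle-treated control cultures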; settings: S. cerevisiae rad14 strain growth inhibition, active compounds read high
# Method in brief: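 A mutant yeast strain defective in DNA damage repair is treated with compound; inhibition of its growth is scored against untreated, vehicle-exposed cultures.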
# [8] = NCI Yeast Anticancer Drug Screen. Data for the sgs1 mgt1 strain (AID 161);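 note: 0% = growth of cultures given vehicle only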; settings: S. cerevisiae sgs1 mgt1 strain, active compounds read high
# Method in brief: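 Test agents were incubated with a DNA-repair-mutant yeast strain. Growth was then read and compared against vehicle-treated controls.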
# [9] = NCI Yeast Anticancer Drug Screen. Data for the CLN2oe strain (AID 163);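 note: 0% = growth of vehicle-only control cultures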; settings: S. cerevisiae CLN2oe strain, active compounds read high
# Method in brief: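 Inhibition relative to vehicle-treated yeast is reported. Cells: strain with genetic alteration in cell-cycle control, grown with compound.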
# [10] = NCI Yeast Anticancer Drug Screen. Data for the cln2 rad14 strain (AID 165);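 note: 0% = growth equal to vehicle treated cultures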; settings: S. cerevisiae cln2 rad14 strain, active compounds read high
# Method in brief: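 Each compound was tested on cln2 rad14 yeast. Inhibition of growth was calculated against vehicle-exposed controls.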
# [11] = NCI Yeast Anticancer Drug Screen. Data for the bub3 strain (AID 167); settings: S. cerevisiae bub3 mutant strain, active compounds read high
# Method in brief: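 Steps: expose the mutant yeast strain to compound; grow alongside vehicle-treated cultures; measure growth; express inhibition against the vehicle cultures.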
# [12] = NCI Yeast Anticancer Drug Screen. Data for the wt2 strain (AID 169);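 note: 0% = growth of vehicle-treated yeast cultures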; settings: S. cerevisiae wt2 strain growth inhibition, active compounds read high
# Method in brief: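 Inhibition of yeast growth was determined after compound treatment, normalised to controls receiving only vehicle.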
# [13] = NCI Yeast Anticancer Drug Screen. Data for the mlh1 strain (AID 171);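 note: 0% = growth of vehicle-treated control cultures of the same strain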; settings: S. cerevisiae mlh1 strain growth inhibition, active compounds read high
# Method in brief: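 Vehicle-normalised growth inhibition of a repair- or checkpoint-altered yeast strain following compound treatment.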
# [14] = NCI Yeast Anticancer Drug Screen. Data for the sgs1 strain (AID 173);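 note: 0% = growth of vehicle-only control cultures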; settings: S. cerevisiae sgs1 mutant, active compounds read high
# Method in brief: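 Screen format: yeast with repair or checkpoint alterations, compound exposure, growth read relative to vehicle.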
# [15] = NCI Yeast Anticancer Drug Screen. Data for the mlh1 rad18 strain (AID 175); settings: S. cerevisiae mlh1 rad18 strain growth inhibition, active compounds read high
# Method in brief: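 Vehicle-treated cultures served as the reference for growth inhibition in a yeast strain carrying DNA damage repair alterations exposed to each compound.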
# [16] = NCI Yeast Anticancer Drug Screen. Data for the rad18 strain (AID 177); settings: S. cerevisiae rad18 mutant growth inhibition, active compounds read high
# Method in brief: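 Test articles were incubated with altered yeast defective in DNA damage repair. Results are given as inhibition of growth versus vehicle.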
# [17] = at 5.0 µM (retest, dose inferred, filed as 0.5)
# [18] = at 50.0 µM (retest, dose inferred, filed as 5.0)
compound,measurement,setting,value
Cc1ccc(C)c(C(=N)c2ccccc2Cc2ccccc2)c1,growth inhibition,[1]; at 1.2 µM,-5%
same,growth inhibition,[1]; at 3.7 µM,17%
same,growth inhibition,[1]; at 11.0 µM,70% (active)
same,growth inhibition,[1]; at 33.0 µM,94% (active)
same,growth inhibition,[1]; at 100.0 µM,97% (active)
same,growth inhibition,[2]; at 1.2 µM,-3%
same,growth inhibition,[2]; at 3.7 µM,10%
same,growth inhibition,[2]; at 11.0 µM,35%
same,growth inhibition,[2]; at 33.0 µM,90% (active)
same,growth inhibition,[2]; at 100.0 µM,97% (active)
same,growth inhibition,[3]; at 1.2 µM,-4%
same,growth inhibition,[3]; at 3.7 µM,2%
same,growth inhibition,[3]; at 11.0 µM,31%
same,growth inhibition,[3]; at 33.0 µM,84% (active)
same,growth inhibition,[3]; at 100.0 µM,94% (active)
same,growth inhibition,[4]; at 1.2 µM,-3%
same,growth inhibition,[4]; at 3.7 µM,37%
same,growth inhibition,[4]; at 11.0 µM,75% (active)
same,growth inhibition,[4]; at 33.0 µM,94% (active)
same,growth inhibition,[4]; at 100.0 µM,97% (active)
same,growth inhibition,[5]; at 1.2 µM,-1%
same,growth inhibition,[5]; at 3.7 µM,7%
same,growth inhibition,[5]; [17],60%
same,growth inhibition,[5]; at 11.0 µM,71% (active)
same,growth inhibition,[5]; at 33.0 µM,92% (active)
same,growth inhibition,[5]; [18],96% (active)
same,growth inhibition,[5]; at 50.0 µM,98.4% (active)
same,growth inhibition,[5]; at 100.0 µM,95% (active)
same,growth inhibition,[6]; at 1.2 µM,2%
same,growth inhibition,[6]; at 3.7 µM,12%
same,growth inhibition,[6]; [17],0%
same,growth inhibition,[6]; at 11.0 µM,72% (active)
same,growth inhibition,[6]; at 33.0 µM,95% (active)
same,growth inhibition,[6]; [18],94% (active)
same,growth inhibition,[6]; at 50.0 µM,97.3% (active)
same,growth inhibition,[6]; at 100.0 µM,97% (active)
same,growth inhibition,[7]; at 1.2 µM,0%
same,growth inhibition,[7]; at 3.7 µM,31%
same,growth inhibition,[7]; at 11.0 µM,52%
same,growth inhibition,[7]; at 33.0 µM,93% (active)
same,growth inhibition,[7]; at 100.0 µM,98% (active)
same,growth inhibition,[8]; [17],62%
same,growth inhibition,[8]; [18],94% (active)
same,growth inhibition,[8]; at 50.0 µM,97.5% (active)
same,growth inhibition,[9]; at 1.2 µM,-3%
same,growth inhibition,[9]; at 3.7 µM,6%
same,growth inhibition,[9]; at 11.0 µM,47%
same,growth inhibition,[9]; at 33.0 µM,95% (active)
same,growth inhibition,[9]; at 100.0 µM,98% (active)
same,growth inhibition,[10]; [17],18%
same,growth inhibition,[10]; [18],93% (active)
same,growth inhibition,[10]; at 50.0 µM,93.4% (active)
same,growth inhibition,[11]; at 1.2 µM,7%
same,growth inhibition,[11]; at 3.7 µM,29%
same,growth inhibition,[11]; [17],13%
same,growth inhibition,[11]; at 11.0 µM,77% (active)
same,growth inhibition,[11]; at 33.0 µM,96% (active)
same,growth inhibition,[11]; [18],97% (active)
same,growth inhibition,[11]; at 50.0 µM,97.4% (active)
same,growth inhibition,[11]; at 100.0 µM,95% (active)
same,growth inhibition,[12]; at 1.2 µM,-1%
same,growth inhibition,[12]; at 3.7 µM,42%
same,growth inhibition,[12]; at 11.0 µM,78% (active)
same,growth inhibition,[12]; at 33.0 µM,93% (active)
same,growth inhibition,[12]; at 100.0 µM,97% (active)
same,growth inhibition,[13]; at 1.2 µM,0%
same,growth inhibition,[13]; at 3.7 µM,35%
same,growth inhibition,[13]; at 11.0 µM,80% (active)
same,growth inhibition,[13]; at 33.0 µM,92% (active)
same,growth inhibition,[13]; at 100.0 µM,98% (active)
same,growth inhibition,[14]; at 1.2 µM,8%
same,growth inhibition,[14]; at 3.7 µM,60%
same,growth inhibition,[14]; at 11.0 µM,86% (active)
same,growth inhibition,[14]; at 33.0 µM,95% (active)
same,growth inhibition,[14]; at 100.0 µM,97% (active)
same,growth inhibition,[15]; [17],45%
same,growth inhibition,[15]; [18],94% (active)
same,growth inhibition,[15]; at 50.0 µM,98.2% (active)
same,growth inhibition,[16]; at 1.2 µM,-3%
same,growth inhibition,[16]; at 3.7 µM,20%
same,growth inhibition,[16]; at 11.0 µM,67%
same,growth inhibition,[16]; at 33.0 µM,94% (active)
same,growth inhibition,[16]; at 100.0 µM,96% (active)
